Source: PubChem BioAssay AID1851 (National Center for Advancing Translational Sciences (NCATS), 2009)
Out of some 16,000 compounds screened, about 5,100 (32%) were called active. About 25% were inconclusive and are not listed. This is one part of the list. Unmarked numbers belong to inactive results. Calls follow the shape of the dose curve; as a rule, active = well fitted curve in the direction sought with a large enough effect; inconclusive = small, poorly fitted or top-dose-only effect, or effect the other way; inactive = no such curve, though single readings can be large or run the other way.

Target: Cytochrome P450 3A4 (Homo sapiens) (UniProt P08684)
Sequence (P08684 whole entry, looked up): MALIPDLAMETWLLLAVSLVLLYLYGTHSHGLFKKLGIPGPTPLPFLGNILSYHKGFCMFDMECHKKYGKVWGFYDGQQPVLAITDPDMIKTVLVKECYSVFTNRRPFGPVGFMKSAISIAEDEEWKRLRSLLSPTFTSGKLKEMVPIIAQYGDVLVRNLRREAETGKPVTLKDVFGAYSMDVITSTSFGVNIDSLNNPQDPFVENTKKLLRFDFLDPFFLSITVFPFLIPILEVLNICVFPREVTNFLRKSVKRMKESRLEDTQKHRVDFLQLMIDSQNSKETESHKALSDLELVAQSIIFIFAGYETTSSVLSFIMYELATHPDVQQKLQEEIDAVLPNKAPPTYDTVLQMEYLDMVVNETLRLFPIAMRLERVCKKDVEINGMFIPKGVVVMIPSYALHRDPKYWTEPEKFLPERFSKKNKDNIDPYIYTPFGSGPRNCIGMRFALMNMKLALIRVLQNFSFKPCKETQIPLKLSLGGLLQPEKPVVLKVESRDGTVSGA
Assay: Cytochrome panel assay with activity outcomes
Conditions: recombinant CYP, pro-luciferin dealkylation, luminescence, p450-cyp3a4; series mostly up to 57.1 µM
% is scaled to controls: 0 for no effect and ±100 for the full control effect.

Structure (SMILES)	AC50	activity, negative = inhibition
COc1ccc(-c2[nH]c(-c3ccc(C(=O)O)cc3)nc2-c2ccccc2)cc1	inactive	–
Cc1cc(C)n(-c2nc(NC(C)(C)C)nc(NC(C)(C)C)n2)n1	inactive	–
CO/N=C(/C)CCC(=O)OC[C@@H]1O[C@H](C#Cc2ccccc2)C=C[C@@H]1Oc1ccc(C)cc1	3.98 µM (active)	–
Nc1ccc(S(=O)(=O)Nc2ccccn2)cc1	inactive	–
COc1ncc2ncc(=O)n(C)c2n1	inactive	–
C[C@@H](C(=O)NCCF)[C@H]1C[C@]1(C)[C@H](NC(=O)OCc1ccccc1)c1ccccc1	3.98 µM (active)	–
CCOc1nc(NCCc2ccc(OC)c(OC)c2)nc(NC(C)(C)CO)n1	11.2 µM (active)	–
CN1CCN(S(=O)(=O)c2ccc3[nH]cc(C(=O)O)c(=O)c3c2)CC1	inactive	–
C=CC1=C(C)C2=Cc3c(C=C)c(C)c4[n]3[Sn+2][n]3c(c(C)c(CCC(=O)O)c3=CC3=NC(=C4)C(C)=C3CCC(=O)O)=CC1=N2	inactive	–
Cc1ccc(-c2ccc(CCC(=O)O)o2)cc1	inactive	–
O=C(CC(=O)c1ccncc1)c1ccccc1	3.16 µM (active)	–
O=C1C2=C(NC(=S)NC2c2ccc(Cl)cc2)NC(c2ccc(Cl)cc2)N1c1ccc(Cl)cc1 (stereo unspecified)	2.82 µM (active)	–
COC(=O)c1cccc(C(=O)Nc2ccc(C)cc2)n1	12.6 µM (active)	–
CCCc1nnc(SCC(=O)N2CCCC(C)C2)n1CC1CCCO1 (stereo unspecified)	8.91 µM (active)	–
NC(=O)C1CCN(C(=O)OCc2ccccc2)CC1	inactive	–
COC(=O)[C@@]1(Cc2ccc(F)cc2)[C@H]2c3cc(C(=O)N4CCCC4)n(Cc4ccc(OC(F)(F)F)cc4)c3C[C@H]2CN1C(=O)c1ccccc1	2.51 µM (active)	–
COc1ccc(C(=O)n2nc(-c3ccccc3)nc2SC)cc1	inactive	–
Cc1ccc(Nc2nnc(-c3ccc4c(c3)OCO4)o2)c(C)c1	3.16 µM (active)	–
O=C(O)[C@@H](O)[C@@H](O)[C@@H](O)[C@@H](O)C(=O)O (tested in a mixture with another compound)	inactive	–
Cn1c(=O)c2cc(S(=O)(=O)NCCC(=O)Nc3ccc(Cl)cc3)ccc2n(C)c1=O	inactive	–
CN(C)c1ncc2nc(-c3ccc(F)cc3)c(=O)n(C3CC3)c2n1	inactive	–
COc1ccc(/C=N/NC(=O)c2ccccc2)cc1CN1CCN(c2ccc(F)cc2)CC1	inactive	–
CCC/C=C(\CCC)C(NS(=O)(=O)CC12CCC(CC1=O)C2(C)C)c1ccc(C(=O)OC)cc1 (stereo unspecified)	3.98 µM (active)	–
Cc1cc(C)c(C#N)c(SCC(=O)C(C)(C)C)n1	–	-0.356% [at 2.29 µM]

Structure (SMILES)	AC50	activity, negative = inhibition
COCCCNC(=O)C1C2C=CC3(CN(Cc4ccc(C)cc4)C(=O)C13)O2 (stereo unspecified)	7.94 µM (active)	–
COc1ccc(-c2ccc(/C=C3\C(=O)N(c4ccccc4)N=C3c3ccccc3)o2)c([N+](=O)[O-])c1	2 µM (active)	–
COCCCNC(=O)C(=O)N/N=C/c1ccc(OCC(=O)Nc2cccc(Cl)c2C)c(OC)c1	–	7.9% [at 2.29 µM]
COc1ccc(N(CC(=O)NN=C2CCCC2)S(=O)(=O)c2ccccc2)cc1	2.82 µM (active)	–
NCCc1nc(-c2nc(C(=O)O)cs2)cs1	–	-14.8% [at 11.4 µM]
COc1ccc(NC(=O)C2CC(=O)NC3=C2C(=O)CC(C)(C)C3)cc1 (stereo unspecified)	inactive	–
N#C/C(=C/c1cccc(C(F)(F)F)c1)c1nc(CCN2C(=O)c3ccccc3C2=O)cs1	5.01 µM (active)	–
Cc1noc(C)c1-c1nccc(NCc2cccnc2)n1	3.98 µM (active)	–
O=C(C[C@@H](c1ccccc1)N1CCCCC1)c1ccccc1	–	-9.31% [at 11.4 µM]
Oc1cc(CN2COc3ccccc32)c(O)cc1CNC1CCCCC1	–	-5.1% [at 11.4 µM]
CCOc1cc2[nH]c(=O)n(CCC(=O)NCc3ccc(OC)cc3)c(=O)c2cc1OCC	3.55 µM (active)	–
CO[C@H]1COC(=O)[C@H](C)NC(=O)C/C=C\[C@@H](C)[C@H](OC)COC(=O)[C@@H](OCc2ccccc2)/C=C\[C@@H]1C	–	-29.2% [at 11.4 µM]
NC(=S)SCCC(=O)O	–	-7.17% [at 11.4 µM]
N#Cc1cccc(-c2nc3cnc(Nc4ccccc4)nc3n(C[C@H]3CCCO3)c2=O)c1	inactive	–
N#Cc1cccc(-c2cncnc2NCc2cccs2)c1	1.26 µM (active)	–
NC(N)=[N+]1CCc2ccccc2C1	inactive	–
O=S(=O)(N/N=C\c1cccn1-c1ccccc1)c1ccc2ccccc2c1	7.08 µM (active)	–
Cc1cccc(OCC(=O)NNC(=O)CSc2ncc(C#N)c(N)n2)c1	14.1 µM (active)	–
CCOc1ccccc1NC(=O)CCC(=O)O	inactive	–
COCCn1c(=O)c(-c2cccs2)nc2cnc(N(C)C)nc21	7.94 µM (active)	–
Cc1ccccc1NS(=O)(=O)c1ccc2[nH]cc(C(=O)NCCCN3CCOCC3)c(=O)c2c1	2 µM (active)	–
Cc1cnc(CNc2ncnc3ccc(-c4cccc(NS(C)(=O)=O)c4)cc23)cn1	12.6 µM (active)	–
Cc1ccc2nc(C3CCCN(C(=S)Nc4ccccc4C)C3)[nH]c2c1 (stereo unspecified)	6.31 µM (active)	–
CC(C)(CO)[C@H](O)C(=O)NCCCO	inactive	–

Structure (SMILES)	AC50	activity, negative = inhibition
COC(=O)[C@@]1(Cc2ccc(F)cc2)[C@H]2c3cc(C(=O)N4CCCC4)n(CCCNc4ncc(C(F)(F)F)cc4Cl)c3C[C@H]2CN1C(=O)c1ccccc1	2.51 µM (active)	–
O=c1ccc(NS(=O)(=O)c2ccccc2)cn1Cc1ccc(Cl)c(Cl)c1	6.31 µM (active)	–
O=C(N/N=C/c1cccc(C(F)(F)F)c1)C1CCN(c2ncc(C(F)(F)F)cc2Cl)CC1	inactive	–
O=C(OCCN1CCCCC1)c1c[nH]c2ccccc12	inactive	–
CCCCCSc1nncc(=O)[nH]1	–	2.96% [at 11.4 µM]
c1ccc2c(N3CCNCC3)nc(-c3ccc4c(c3)OCO4)nc2c1	7.94 µM (active)	–
CS(=O)(=O)N1CCC2(CCN(c3ccncc3)CC2)CC1	inactive	–
C[C@H](NCCc1ccc(O)cc1)[C@@H](O)c1ccc(O)cc1	inactive	–
CCCSc1nc(NCc2ccco2)c2c3c(sc2n1)COC(C)(C)C3	15.8 µM (active)	–
N[C@@H](Cn1ccc(=O)n(Cc2ccccc2C(=O)O)c1=O)C(=O)O	inactive	–
Cc1cccc(-c2nnc(SCc3ccccc3)o2)c1	inactive	–
Cn1ncc2c(Cl)ncnc21	–	-9.04% [at 11.4 µM]
CC(C)Cn1c(N)c(C(=O)CSc2ccc3c(c2)OCCO3)c(=O)n(C)c1=O	3.98 µM (active)	–
CCCCN(C(=O)Nc1ccc(OCC)cc1)C1CCN(C(C)=O)CC1	inactive	–
Cc1nn(Cc2c(F)c(F)c(F)c(F)c2F)c(C)c1NC(=O)c1c(-c2ccccc2)nn(-c2ccccc2)c1C	2.24 µM (active)	–
CCCC(=O)Nc1cccc(Oc2nc(C)cc(C)c2C#N)c1	14.1 µM (active)	–
O=C(O)C[C@@H](C(=O)O)C1c2ccccc2-c2ccccc21	–	-5.49% [at 11.4 µM]
COc1ccc2c(C)cc(N3CCOCC3)nc2c1	inactive	–
O=C(c1sc2ccccc2c1Cl)N(Cc1ccccc1)C1CCS(=O)(=O)C1 (stereo unspecified)	11.2 µM (active)	–
COc1ccc(C(=O)c2ccccc2)c(O)c1	–	-12.2% [at 25.6 µM]
O=C(N/N=C/c1c(Nc2cccc(C(F)(F)F)c2)nc2ccccn2c1=O)c1ccccc1	inactive	–
OC[C@H](S)CS	–	-9.69% [at 11.4 µM]
Cc1ncc([N+](=O)[O-])n1CC(C)O (stereo unspecified)	inactive	–
C=CCOc1cccc(/C=N/NC(=O)C(=O)NCc2ccco2)c1	inactive	–

Structure (SMILES)	AC50	activity, negative = inhibition
CC(C)=CC(=O)OCC(=O)Nc1ncc(Cl)c(C)c1Cl	inactive	–
CCCC[C@@H]1C[C@H]1C(NC(=O)c1cccs1)c1ccccc1C(F)(F)F (stereo partly specified)	3.16 µM (active)	–
CN(C)S(=O)(=O)Oc1cccc(C(=O)Nc2ccccc2Cl)c1	–	-12.3% [at 11.4 µM]
O=Nc1ccc(NOC(=O)c2ccc(Br)cc2)cc1	inactive	–
O=C(c1csnn1)N1CCC2(CC1)CCN(c1ccccc1)CC2	inactive	–
COc1ccc(CNc2ncnc3ccc(-c4cccc(NS(C)(=O)=O)c4)cc23)c(OC)c1	2 µM (active)	–
N#C/C(=C(\O)C(=O)O)c1ccc(-c2cccc3ccccc23)cc1	–	-22% [at 11.4 µM]
COC(=O)C1(Cc2ccccc2)C=C2C(=C(C(C)C)C(=O)C2C)CN1 (stereo unspecified)	7.94 µM (active)	–
Cc1c(CCO)c(=O)n(C)n1C(=O)c1ccc(F)cc1	inactive	–
COC(=O)[C@@]1(Cc2ccc(F)cc2)[C@H]2c3cc(C(=O)N4CCCC4)n(Cc4ccc(Cl)c(C(F)(F)F)c4)c3C[C@H]2CN1C(=O)c1ccccc1	2.51 µM (active)	–
C=CCn1c(SCc2ccc3c(c2)OCO3)nc2scc(-c3ccco3)c2c1=O	2.82 µM (active)	–
CCN(CC)S(=O)(=O)N1CCC(C(=O)NCc2ccc(C)cc2)CC1	11.2 µM (active)	–
O=C1NC(=O)C(c2ccccc2)(c2ccccc2)N1	inactive	–
COCC(=O)N1CCC2(CC1)CCN(c1cccc(-c3ccccc3)c1)CC2	inactive	–
NC(N)=NC(=O)Cc1c(Cl)cccc1Cl	inactive	–
CC1=NC(C)(C)Cc2ccccc21	inactive	–
O=C(CSc1nc2ccccc2c(=O)n1NC(=O)c1ccccc1)c1ccc(Cl)cc1	14.1 µM (active)	–
CCCn1nnnc1-c1cc(Cl)cc(Cl)c1	–	29.9% [at 2.29 µM]
CCOC(=O)CSC1=C(C#N)C(C)C2=C(CCCC2=O)N1 (stereo unspecified)	inactive	–
O=C(COc1ccc(/C=N/NC(=O)c2ccccc2)cc1)Nc1ccc([N+](=O)[O-])cc1	inactive	–
CCn1c(CCNC(=O)c2ccccc2Cl)n[nH]c1=S	inactive	–
O=c1c(-c2ccc(F)cc2)nc2cnc(Nc3ccccc3)nc2n1Cc1cccs1	inactive	–
CCc1ccc(C(C(=O)NCc2ccc(OC)cc2)N(CCOC)C(=O)Cc2cccs2)cc1 (stereo unspecified)	1 µM (active)	–
COc1ncc2nc(-c3cccs3)c(=O)n(C)c2n1	15.8 µM (active)	–
